In PubChem BioAssay one finds composite z-score data, which are given here for 36 compounds.

The structures appear in SMILES notation.

Chain of Epidermal growth factor receptor (Homo sapiens) (P00533 whole entry, looked up): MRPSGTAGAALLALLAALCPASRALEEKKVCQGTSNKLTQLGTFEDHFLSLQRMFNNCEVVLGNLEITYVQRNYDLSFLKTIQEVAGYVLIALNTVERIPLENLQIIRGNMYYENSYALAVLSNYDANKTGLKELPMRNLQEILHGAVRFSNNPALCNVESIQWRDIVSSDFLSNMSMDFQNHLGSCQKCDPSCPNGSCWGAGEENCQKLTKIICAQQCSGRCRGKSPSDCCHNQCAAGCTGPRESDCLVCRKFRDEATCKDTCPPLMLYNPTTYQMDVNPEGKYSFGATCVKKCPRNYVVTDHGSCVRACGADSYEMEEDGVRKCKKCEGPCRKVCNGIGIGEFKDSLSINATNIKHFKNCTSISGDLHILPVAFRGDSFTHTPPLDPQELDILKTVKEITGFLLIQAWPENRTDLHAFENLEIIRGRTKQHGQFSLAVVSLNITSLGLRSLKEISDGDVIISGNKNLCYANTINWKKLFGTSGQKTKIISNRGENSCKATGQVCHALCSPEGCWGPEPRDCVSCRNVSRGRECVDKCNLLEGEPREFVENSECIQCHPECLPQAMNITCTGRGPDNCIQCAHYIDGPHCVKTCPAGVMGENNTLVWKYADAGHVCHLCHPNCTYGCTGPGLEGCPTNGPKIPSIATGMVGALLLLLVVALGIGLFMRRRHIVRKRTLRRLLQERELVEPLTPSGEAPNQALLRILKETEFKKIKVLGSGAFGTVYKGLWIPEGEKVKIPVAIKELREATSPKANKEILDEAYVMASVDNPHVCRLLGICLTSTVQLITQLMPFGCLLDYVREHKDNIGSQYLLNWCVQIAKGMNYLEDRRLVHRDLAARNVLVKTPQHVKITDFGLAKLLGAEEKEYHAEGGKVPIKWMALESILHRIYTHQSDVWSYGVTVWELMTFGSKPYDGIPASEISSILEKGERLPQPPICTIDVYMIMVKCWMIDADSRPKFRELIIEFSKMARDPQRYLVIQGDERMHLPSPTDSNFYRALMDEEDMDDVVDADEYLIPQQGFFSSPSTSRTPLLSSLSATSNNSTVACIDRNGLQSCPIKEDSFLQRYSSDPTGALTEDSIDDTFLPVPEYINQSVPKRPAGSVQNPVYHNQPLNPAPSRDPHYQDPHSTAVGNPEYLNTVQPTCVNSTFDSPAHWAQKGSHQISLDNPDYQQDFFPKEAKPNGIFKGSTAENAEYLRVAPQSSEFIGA

This assay has as its target Epidermal growth factor receptor (Homo sapiens) (UniProt P00533). Briefly: EGFR binders on small-molecule microarrays, primary screen, biochemical, small-molecule microarray, 635 nm fluorescence (AID 1104).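 Note: score merges 667 nm emission intensity with spot signal to noise over triplicate slides.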 Conditions: EGFR binding, higher = more signal.
`C=C1C(=O)C=C2CN(C(=O)c3ccccc3)[C@@](Cc3ccc(OC)cc3)(C(=O)OC)[C@@H]12`: the composite z-score worked out at 0.369.

For `COC(=O)[C@@]1(Cc2ccc(F)cc2)[C@H]2c3cc(C(=O)N(C)C)n(C)c3C[C@H]2CN1C(=O)c1ccccc1`, the composite z-score is -0.286.

As for `COCCCNC(=O)[C@@]1(CCS(=O)(=O)c2ccccc2)COC(c2ccc(OCCCO)cc2)=N1`, the composite z-score is -0.318.

`CO[C@H]1O[C@H](CO)[C@@H](OC(=O)Nc2ccc3c(c2)OCO3)[C@H](OC(=O)Nc2ccccc2-c2ccccc2)[C@H]1OC(=O)Nc1ccccc1-c1ccccc1` showed a composite z-score of -0.294.

For the compound `NC(=O)N1C(=O)C2C(C1=O)C1C=C(CCCO)C2C(C2CC2)N1Cc1sc2ccccc2c1Cl` (stereo unspecified), the composite z-score is -0.271.

As for `C=CC[C@@]1(C(=O)OC)N=C(c2ccc(OCCCO)cc2)O[C@@H]1c1ccccc1N=[N+]=[N-]`, the composite z-score came to 1.38.

`C=CCC(OC(C)=O)[C@@H]1[C@@H](N(Cc2ccc(-c3ccccc3)cc2)C(=O)c2cccc3ccccc23)c2cc(OCCCO)ccc2N1C(=O)Cc1ccc(OC)cc1` (stereo partly specified) showed a composite z-score of 0.0253.

The compound `CCOc1cc(C(O)C2C=CC3C(=O)N(c4ccccc4)C(=O)C3N2Nc2ccccc2F)ccc1O` (stereo unspecified) came in with a composite z-score of 0.232.

Compound `C=CCC(OC(C)=O)[C@@H]1[C@@H](N(Cc2cc3ccccc3o2)C(=O)c2cccc3ccccc23)c2cc(OCCCO)ccc2N1C(=O)c1ccc2ccccc2n1` (stereo partly specified) came in with a composite z-score of 0.3.

For the compound `COc1ccc(C(O)C2C=CC3C(=O)N(C)C(=O)C3N2N(c2ccccc2)c2ccccc2)cc1` (stereo unspecified), the composite z-score was -0.0923.

With `O=C1O[C@@H](c2ccccc2)[C@@H](c2ccccc2)N2[C@@H](c3ccc(OCCO)cc3)[C@]3(C(=O)Nc4ccc(C#CC5(O)CCCCCC5)cc43)[C@@H](C(=O)Nc3nc4ccccc4s3)[C@H]12`, the composite z-score came out at 0.533.

`COCCOC(=O)N1C(=O)[C@@]2(c3cc(C#CCCO)ccc31)[C@H](C(N)=O)[C@H]1C(=O)O[C@H](c3ccccc3)[C@H](c3ccccc3)N1[C@@H]2c1ccccc1OCCO` yielded a composite z-score of 0.375.

Regarding `CC1CC/C=C\[C@H]2OC34C=CCN(C(C)(C)C)C(=O)[C@H]3N(CCCO)C(=O)[C@@H]4C2C(=O)O1` (stereo partly specified), the composite z-score was -0.927.

Compound `COc1ccc([Si](C)(C)[C@H]2[C@H](CC(=O)N3Cc4ccccc4C[C@H]3CO)O[C@@]3(C(=O)N(C)c4ccccc43)[C@@H]2C)cc1` came in with a composite z-score of 1.01.

`Cc1ccc(S[C@]2(C(=O)NCCCN(C)C)CC(=O)N(C3Cc4ccccc4C3)[C@@H]2c2ccc(CO)cc2I)cc1` registered a composite z-score of -0.487.

Take `O=C1O[C@H](c2ccccc2)[C@H](c2ccccc2)N2[C@H]1[C@@H](C(=O)N1CCN(c3ncccn3)CC1)[C@]1(C(=O)Nc3ccc(C#CCCO)cc31)[C@H]2c1ccc(O)cc1`: the composite z-score worked out at 0.397.

Take `[N-]=[N+]=Nc1ccccc1C[C@]1(C(=O)N2CCOCC2)N=C(c2ccc(OCCCO)cc2)O[C@H]1c1ccccc1N=[N+]=[N-]`: the composite z-score came to 0.857.

The compound `COc1ccc(C(=O)Nc2ccc(CN3C(=O)[C@@]4(O[C@@H](CCn5cc(CCO)nn5)[C@H]([Si](C)(C)c5ccc(OC)cc5)[C@H]4C)c4ccccc43)cc2)cc1` had a composite z-score of 0.492.

On to `NC(=O)NCC#Cc1ccc2c(c1)[C@]1(C(=O)N2)[C@H](c2ccc(OCCO)cc2)N2[C@H](c3ccccc3)[C@H](c3ccccc3)OC(=O)[C@H]2[C@@H]1C(=O)NC[C@H](O)c1ccccc1`, for which the composite z-score was -0.256.

`O=C1[C@H]2C=C(I)[C@H](C[C@@H]2c2ccccc2)[C@@]12CO2` displayed a composite z-score of 0.384.

For `CC(C)NC(=O)[C@@H]1c2ccccc2C(=O)N(Cc2ccc(OC(F)(F)F)cc2)[C@H]1c1ccc(CO)cc1`, the composite z-score amounted to 0.272.

As to `COc1ccc([Si](C)(C)[C@H]2[C@H](CC(=O)N3Cc4ccccc4C[C@H]3CO)O[C@@]3(C(=O)N(c4ccccc4)c4ccccc43)[C@@H]2C)cc1`, the composite z-score came to 1.13.

`CC(C)(C)N1CC=CC23O[C@@H]4/C=C\CCCOC(=O)C4[C@H]2C(=O)N(CCCO)[C@@H]3C1=O` (stereo partly specified) gave a composite z-score of -1.33.

As to `O=C1C2C=CC(C(O)c3ccc([N+](=O)[O-])cc3)N(Nc3ccccc3F)C2C(=O)N1c1ccccc1` (stereo unspecified), the composite z-score is -0.0558.

In the case of `COc1ccccc1CN1C(=O)c2ccccc2[C@](Cc2ccccc2I)(C(=O)NCC(C)C)[C@@H]1c1ccc(CO)cc1`, the composite z-score was -1.19.

In turn, `C=C(CCCC)/C(=C/C[C@H](OC(=O)c1ccncc1)c1ccc(OCCO)cc1)c1cnc2ccccc2c1` yielded a composite z-score of 0.776.

`CCCC[C@H]1C[C@@H]1[C@@H]1N(C(C)=O)[C@H](c2cccc(OC)c2)CC12CC2` had a composite z-score of -0.0128.

`O=C1O[C@H](Cc2ccccc2)[C@@H]2[C@H]3C=CCCC=C3CN2[C@H]1Cc1ccc(O)cc1` yielded a composite z-score of -0.317.

As for `COCCOC(=O)N1C(=O)[C@@]2(c3cc(C#CCC(C(=O)OC)C(=O)OC)ccc31)[C@H](C(=O)Nc1nc3ccccc3s1)[C@H]1C(=O)O[C@H](c3ccccc3)[C@H](c3ccccc3)N1[C@@H]2c1ccc(OCCO)cc1`, the composite z-score was 1.03.

In turn, `CCCCCCc1nc(Cc2cc(OC)c(OC)c(OC)c2)cc2c1[Si](C(C)C)(C(C)C)O[C@H]2c1ccccc1` displayed a composite z-score of 0.569.

Regarding `COC(=O)c1cccc([C@H]2OC(=CC(=O)OC(C)C)C[C@@H](c3cccc(C(=O)OC)c3)O2)c1`, the composite z-score was 0.693.

In the case of `C=CC[C@]1(C(=O)NCC(O)CO)COC(c2ccc(OCCCO)cc2)=N1` (stereo partly specified), the composite z-score was -1.18.

On to `COC(=O)[C@@]1(Cc2ccccc2)[C@H]2c3cc(C(=O)N(C)C)n(Cc4ccc(C(F)(F)F)nc4)c3C[C@H]2CN1C(=O)c1ccccc1`, for which the composite z-score was -0.405.

`CCCNC(=O)[C@@]1(c2ccc([N+](=O)[O-])cc2)CC(=O)N(C(C)C)[C@@H]1c1ccc(CO)cc1`: the composite z-score was -1.52.

Consider `C[C@@H]1NC(=O)C([C@@H](C)OCc2ccccc2)NC(=O)[C@@]23C(=O)N[C@@H](Cc4ccccc4)C2[C@H](C)[C@@]2(C)O[C@H]2C3/C=C/C/C=C\CNC1=O` (stereo partly specified), for which the composite z-score was -0.506.

In turn, `CCOC(=O)C1=C[C@@H](C(C)(C)C)N(S(=O)(=O)c2ccc(C)cc2)[C@H]1c1ccc(C#N)cc1` came in with a composite z-score of 0.658.
